Results: PubChem BioAssay (NCATS)
Results filed as inconclusive are left out. Unmarked numbers belong to inactive results. The source made the active and inactive calls. The call rests on the fitted dose curve; in most records, active means well fitted curve in the direction sought with a large enough effect; inconclusive means small, poorly fitted or top-dose-only effect, or another doubt; inactive means no such curve, though single readings can be large; an effect the other way counts as inactive or inconclusive. Non-standard residues stand in square brackets, D forms with d. Residues, ends and D or L forms follow the SMILES beside them. *: point of attachment. Nva = CCC[C@H](N)C(=O)O; Cbz = O=C(OCc1ccccc1)*

experiment: qHTS of pediatric cancer cell lines to identify multiple opportunities for drug repurposing: Confirmatory screen for OHS-50 cells (AID 1347128); settings: OHS-50 osteosarcoma cells viability; series mostly up to 45.9 µM; activity change, negative = cytotoxic: at the top concentration;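 further: compound exposure lasted 48 h at 37 degrees C; nearly all actives have a fitted effect of over 55% in size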; on activity change, negative = cytotoxic: on the % scale 0 is the no-effect control and ±100 the full control effect
How it was run: (§1)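 Cells (500-1,000/well) in growth media were settled 5 h at 37 degrees C, then given compounds for 48 h. Viability was read as CellTiter-Glo luminescence. Primary runs used MIPE at 11 points (0.78 nM-46 µM) and NPC at 8 points (0.59 nM-46 µM); follow-ups used 11 points.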
Potency means the concentration at half of the fitted maximal effect.

Compound | activity change, negative = cytotoxic [%] | Potency
CC(=O)N1CCN(c2ccc(OCc3nn(C)c(C)c3-c3cccc4c(CCCOc5cccc6ccccc56)c(C(=O)O)n(Cc5cccnc5)c34)cc2)CC1 | -10.2 | –
CC(=O)O[C@@]12CO[C@H]1C[C@H](O)[C@@]1(C)C(=O)[C@H](O)C3=C(C)[C@@H](OC(=O)C(O)[C@@H](NC(=O)OC(C)(C)C)c4ccccc4)C[C@@](O)([C@@H](OC(=O)c4ccccc4)[C@@H]21)C3(C)C (stereo partly specified) | – | 23.3 nM (active)
C#CCC(Cc1cnc2nc(N)nc(N)c2n1)c1ccc(C(=O)N[C@@H](CCC(=O)O)C(=O)O)cc1 (stereo partly specified) | – | 41.4 nM (active)
O=C(O)C[C@H](O)C[C@H](O)C=Cc1c(C2CC2)nc2ccccc2c1-c1ccc(F)cc1 | – | 10400 nM (active)
COc1cccc2c1C(=O)c1c(O)c3c(c(O)c1C2=O)C[C@@](O)(C(=O)CO)C[C@@H]3O[C@H]1C[C@H](N)[C@H](OC2CCCCO2)[C@H](C)O1 (stereo partly specified) | – | 14700 nM (active)
CC(C)(O)Cn1c(NC(=O)c2ccc(-c3cn[nH]c3)s2)nc2cc(CN3CCOCC3)ccc21 | – | 827 nM (active)
C[C@H](NCc1ccc2c(c1)nc(NC(=O)c1ccc(-c3cn[nH]c3)s1)n2CCc1ccccc1)C(C)(C)C | – | 1470 nM (active)
CC(C(C)N1CC(=O)NC(=O)C1)N1CC(=O)NC(=O)C1 (stereo unspecified) | -6.93 | –
CCC[C@@H](C=O)NC(=O)[C@H](CC(C)C)NC(=O)[C@H](CC(C)C)NC(=O)OCc1ccccc1 (Cbz-Leu-Leu-[Nva]-aldehyde) | – | 2330 nM (active)
CS[C@H]1SC[C@@H]2C(=O)N(C)[C@H](C(C)C)C(=O)OC[C@H](NC(=O)c3cnc4ccccc4n3)C(=O)N[C@H](C)C(=O)N(C)[C@@H]1C(=O)N(C)[C@H](C(C)C)C(=O)OC[C@H](NC(=O)c1cnc3ccccc3n1)C(=O)N[C@H](C)C(=O)N2C | – | 14.7 nM (active)
COC1=C2C[C@@H](C)C[C@H](OC)[C@@H](O)[C@@H](C)C=C(C)[C@H](OC(N)=O)[C@@H](OC)C=CC=C(C)C(=O)NC(=CC1=O)C2=O | – | 4650 nM (active)
Cc1ccc([N+](=O)[O-])cc1S(=O)(=O)N(C)N=Cc1cnc2ccc(Br)cn12 | – | 465 nM (active)
C=Cc1c(C)c2cc3nc(cc4[nH]c(cc5nc(cc1[nH]2)C(C)=C5CCC(=O)O)c(CCC(=O)OC)c4C)[C@@]1(C)C3=CC=C(C(=O)OC)[C@H]1C(=O)OC | -4.19 | –
C=CC(=O)N1CCc2ccc(-n3c(=O)ccc4cnc5ccc(-c6cnn(C)c6)cc5c43)cc21 | – | 7370 nM (active)
FC(F)c1nc2ccccc2n1-c1nc(N2CCOCC2)nc(N2CCOCC2)n1 | – | 1650 nM (active)
CC(C=CC(=O)NO)=C[C@@H](C)C(=O)c1ccc(N(C)C)cc1 | – | 1470 nM (active)
CC1(C)O[C@@H]2C[C@H]3[C@@H]4CCC5=CC(=O)C=C[C@]5(C)[C@@H]4[C@@H](O)C[C@]3(C)[C@]2(C(=O)CO)O1 | 6.28 | –

experiment: qHTS of pediatric cancer cell lines to identify multiple opportunities for drug repurposing: Confirmatory screen for SK-N-SH cells (AID 1347129); settings: SK-N-SH neuroblastoma cell viability; series mostly up to 46.1 µM; activity change, negative = cytotoxic: at the top concentration;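 further: cells exposed to compound for 48 h before viability read; nearly all actives have a fitted effect of over 60% in size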;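 on activity change, negative = cytotoxic: plate controls were DMSO for no effect and bortezomib control for full effect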
How it was run: as §1

Compound | Potency | activity change, negative = cytotoxic [%]
Cn1cc(CNCC2CCN(c3ncc(C(=O)NO)cn3)CC2)c2ccccc21 | 469 nM (active) | –
Cn1cnc(=N)c2[nH]cnc21 | – | 0.399
CC(=O)N1CCN(c2ccc(OCc3nn(C)c(C)c3-c3cccc4c(CCCOc5cccc6ccccc56)c(C(=O)O)n(Cc5cccnc5)c34)cc2)CC1 | – | 9.7
CNC(=O)c1ccc(Nc2cc(Nc3ccccc3S(=O)(=O)C(C)C)c3cc[nH]c3n2)nc1 | 5900 nM (active) | –
Cc1nc(NC(=O)N2CCC[C@@H]2C(N)=O)sc1-c1ccnc(C(C)(C)C(F)(F)F)c1 | 11800 nM (active) | –
CC(C)(O)Cn1c(NC(=O)c2ccc(-c3cn[nH]c3)s2)nc2cc(CN3CCOCC3)ccc21 | 1320 nM (active) | –
C[C@H](NCc1ccc2c(c1)nc(NC(=O)c1ccc(-c3cn[nH]c3)s1)n2CCc1ccccc1)C(C)(C)C | 833 nM (active) | –
Cn1cc(-c2cnn3c(N)c(Br)c([C@H]4CCCNC4)nc23)cn1 | 18700 nM (active) | –
CS(=O)(=O)N1CCc2c(-c3cnc(N)nc3)nc(N3CCOCC3)nc21 | 2640 nM (active) | –
CCC[C@@H](C=O)NC(=O)[C@H](CC(C)C)NC(=O)[C@H](CC(C)C)NC(=O)OCc1ccccc1 (Cbz-Leu-Leu-[Nva]-aldehyde) | 1320 nM (active) | –
CC(=O)[C@]1(O)Cc2c(O)c3c(c(O)c2[C@@H](O[C@H]2C[C@H](N)[C@@H](O)[C@H](C)O2)C1)C(=O)c1ccccc1C3=O | 209 nM (active) | –
Cc1ccc([N+](=O)[O-])cc1S(=O)(=O)N(C)N=Cc1cnc2ccc(Br)cn12 | 235 nM (active) | –
C=Cc1c(C)c2cc3nc(cc4[nH]c(cc5nc(cc1[nH]2)C(C)=C5CCC(=O)O)c(CCC(=O)OC)c4C)[C@@]1(C)C3=CC=C(C(=O)OC)[C@H]1C(=O)OC | – | -0.803
C=CC(=O)N1CCc2ccc(-n3c(=O)ccc4cnc5ccc(-c6cnn(C)c6)cc5c43)cc21 | 5900 nM (active) | –
Cc1cc(Nc2ncc3c(n2)N(C)C(=O)N(c2cc(NC(=O)c4cccc(C(F)(F)F)c4)ccc2C)C3)n(C)n1 | 332 nM (active) | –
O=C(C=CC#Cc1cccc(NS(=O)(=O)c2ccccc2)c1)NO | 4180 nM (active) | –
FC(F)c1nc2ccccc2n1-c1nc(N2CCOCC2)nc(N2CCOCC2)n1 | 2350 nM (active) | –
CCS(=O)(=O)Nc1ccc2[nH]c(O)c(C(=Nc3ccc(CN4CCCCC4)cc3)c3ccccc3)c2c1 | 332 nM (active) | –
CC1(C)O[C@@H]2C[C@H]3[C@@H]4CCC5=CC(=O)C=C[C@]5(C)[C@@H]4[C@@H](O)C[C@]3(C)[C@]2(C(=O)CO)O1 | – | 7.28
